According to ChEMBL document CHEMBL3988442, “University of Dundee, Small-Polar-MMV Screening Library” (2021):

These compounds were tested against AMP-activated protein kinase, AMPK (Homo sapiens) (UniProt P54646+O43741+P54619+Q9UGJ0+Q9Y478+Q13131+Q9UGI9) (assay: AMP-dependent Kinase enzyme assay. An in vitro enzyme assay that detects ADP turnover that is directly proportional to AMPK activity. This uses naive AMPK that is activated during the assay with MK-8722). Settings: 30 µM.
Format: functional
Parameters: scale not given: direction of the effect not stated beside the values
Compound Cc1c(NC(=O)CN2CCN(C3CCCC3)C(=O)C2)cnn1C has a Percent Effect of 2.4%.
Compound CC(C)(NCCOc1ccc(CC#N)cc1)c1nccs1 has a Percent Effect of -2.44%.
CCn1ncnc1C1CC(=O)NCc2nc(N3CCCC3)sc21 (stereo not given) was tested, and the Percent Effect was -10.2%.
With COCCCN1CCCC(c2nccn2CC2CCC2)C1 (stereo not given) the Percent Effect was 0.821%.
For CC(C)c1ccc(/C=C/CC(=O)NC2CCS(=O)(=O)CC2)cc1, the Percent Effect was -2.16%.
Work on COc1ccc(Cl)cc1C(=O)NCc1cnn(C)c1C yielded a Percent Effect of 7.53%.
CN(C)c1ncccc1N(C)C(=O)Cn1cc(-c2ccccc2)nn1 was tested, and the Percent Effect was -17.2%.
Work on CCn1cnnc1CCNC(=O)c1ccc(F)c(Br)c1 yielded a Percent Effect of -5.58%.
Cc1cnc2c(C(=O)N3CCCC(OCc4ccccn4)C3)cnn2c1 (stereo not given) gave a Percent Effect of 4.92%.
In the case of CNS(=O)(=O)c1ccc(CN2CCN3CCNC(=O)C3C2)cc1 (stereo not given), the Percent Effect is reported as -3.21%.
Cc1ccc(O)c(C(=O)N2CCC3(CCCNC3)C2)c1 (stereo not given) was tested, and the Percent Effect was 11.1%.
In the case of CN(c1ncc(S(N)(=O)=O)s1)C1CCC1, the Percent Effect is reported as 5.05%.
For Cc1cc(S(=O)(=O)N(CCO)C2CC2)ccc1F, the Percent Effect was 0.797%.
Compound Cc1cc(NCCc2nc(C)cs2)nc(-c2cccnc2)n1 has a Percent Effect of 5.81%.
In the case of COC(CNC(=O)c1ccc(NC(C)=O)cc1)c1cccc(Cl)c1 (stereo not given), the Percent Effect is reported as 1.2%.
COC(=O)CCN(C)C(=O)c1csc(Cc2ccccc2F)n1 showed a Percent Effect of -2.56%.
Work on Cc1n[nH]c(C)c1CCN(C)C(=O)c1ccc(CCC(C)(C)O)cc1 yielded a Percent Effect of 2.23%.
For Cc1nnc(NC(=O)NCCCN2CCC(C(N)=O)CC2)s1, the Percent Effect was 5.59%.
CCC(=O)NC(C)c1ccccc1C (stereo not given) was tested, and the Percent Effect was 14.9%.
For O=C(Nc1ccc(Br)cc1F)c1ccc(N2CCCCC2)nn1, the Percent Effect was 1.92%.
Work on CCN(CC(=O)NC(C)C)C(=O)c1csc(Cc2ccccc2)n1 yielded a Percent Effect of -2.97%.
With Cc1ccc(-c2cc(C(=O)N(C)Cc3noc4c3CCCC4)[nH]n2)s1 the Percent Effect was -10.3%.
With COc1ccc(Cl)cc1CN(C)C(=O)CN1C(=O)OC[C@@H]1C(C)C the Percent Effect was 1.71%.
In the case of Cc1nc(NC2(CN3CCCCC3)CCCCC2)c2cnn(C)c2n1, the Percent Effect is reported as 5.76%.
With Cc1c(Br)cccc1NC(=O)N(C)CCO the Percent Effect was -2.37%.
For CC(C)(O)CCc1cccc(C(=O)NCc2nccs2)c1, the Percent Effect was 0.5%.
CC(C)Cn1ncc(C(=O)NS(=O)(=O)C2CCCC2)c1C1CC1 was tested, and the Percent Effect was 5.57%.
With Cc1noc(CCNC(=O)C2CSCN2C(=O)C2CCCC2)n1 (stereo not given) the Percent Effect was 3.34%.
CN1CCC(NC(=O)c2cc(Br)cc(Cl)c2O)C1=O (stereo not given) was tested, and the Percent Effect was 11.8%.
Cc1ncsc1C(=O)N1CC[C@@]2(O)CCN(C(=O)N3CCCC3)C[C@H]2C1 gave a Percent Effect of -1.97%.
O=C(NCC(F)(F)F)c1ccc(-n2cncn2)nn1 was tested, and the Percent Effect was -2.06%.
Cc1ccc(S(=O)(=O)N(C)CC(C)O)c(F)c1 (stereo not given) gave a Percent Effect of 8.59%.
For COCCC(=O)N(C)CCC1=CCN(C)CC1, the Percent Effect was -12.9%.
With CCSCc1cccc(NCc2cccnc2)c1 the Percent Effect was 5.73%.
CN1CCCC1CCNC(=O)c1ccccc1-n1cc(CN)cn1 (stereo not given) was tested, and the Percent Effect was 11.2%.
O=C(c1coc(-c2ccccc2)n1)N1CCCCC1 gave a Percent Effect of 0.702%.
Work on CCCN(CCc1ccccn1)C(=O)Cn1cnnn1 yielded a Percent Effect of 4.35%.
CCc1nc(CCNS(=O)(=O)c2cccc(C(=O)N(C)CC)c2)cs1 gave a Percent Effect of 1%.
For CC(C)(C)NC(=O)CN1CCCNCC1, the Percent Effect was -0.0888%.
CCOCC(C)(C)NC(=O)Nc1cc(F)ccc1OC gave a Percent Effect of 1.04%.
